# Screening results: PubChem, National Center for Advancing Translational Sciences (NCATS)
# Most compounds without a hit are left out; they make up all but 5% or so of the library.
# CRE-bla Fsk: alters forskolin-stimulated CRE reporter signaling in CHO cells; CHO CRE-bla reporter (cAMP response element driving beta-lactamase), forskolin EC10, beta-lactamase ratio; Potency, µM (top dose mostly 38.2 µM), usual class: activators; 71,000 compounds, 2.5% hits; AID 662; active = well fitted activation curve with a large enough effect in the signal ratio, with a control signal flat, not every such curve was filed as active; inconclusive = small, poorly fitted or top-dose-only effect, or effect the other way, or a change in a side signal; the % refers to the signal ratio
#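 CRE-bla CHO reporter cells treated with compound titration plus EC10 NKH 477 (water-soluble forskolin), incubated 3 h at 37 °C; CCF4 loading 2 h at room temperature, 460/530 nm emission ratio read, AC50 values derived for positive or negative modulators.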
# USP2a inh: inhibitors of human ubiquitin-specific protease USP2a; O75604; USP2a enzymatic assay, qHTS inhibition; Potency, µM (top dose mostly 38.3 µM), hits mostly inhibitors; 60,000 compounds, 0.1% hits; AID 927; note: nearly all actives have a fitted effect of over 60% in size
#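 Inhibition is measured in a cell-free coupled assay with 20 nM USP2 core, 20 nM Ub-PLA2 and 20 uM NBD C6-HPC, 2.5 h incubation. Activity normalized to NEM control.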
# Casp1 inh: allosteric or competitive inhibitors of human caspase-1; P29466; Caspase-1 enzyme, Ac-WEHD-AFC fluorogenic rate; Potency, µM (top dose mostly 57.5 µM), most hits filed as inhibitors; 75,000 compounds, 0.03% hits; AID 900
# Target sequence (P29466 120-297 limits assumed): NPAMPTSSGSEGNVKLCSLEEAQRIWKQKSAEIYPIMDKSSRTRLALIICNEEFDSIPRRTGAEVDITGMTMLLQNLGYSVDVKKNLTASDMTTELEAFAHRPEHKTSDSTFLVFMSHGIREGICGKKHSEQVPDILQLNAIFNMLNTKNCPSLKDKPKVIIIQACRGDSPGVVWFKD
# Target sequence (P29466 317-404 limits assumed): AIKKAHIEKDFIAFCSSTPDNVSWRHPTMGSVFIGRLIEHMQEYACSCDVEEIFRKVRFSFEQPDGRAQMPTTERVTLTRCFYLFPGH
# TSHR agonist: TSH receptor (human) agonism; Potency, µM (highest dose often 57.1 µM), hits mostly activators; HEK293-CNG-TSHR cells (CNG channel as cAMP sensor), membrane potential dye, cAMP; P16473; 73,000 compounds, 0.48% hits; AID 926; active = well fitted activation curve with a large enough effect in the main read-out, with a control signal flat, not every such curve was filed as active; inconclusive = small, poorly fitted or top-dose-only effect, or a change in a side signal; inactive = no such curve, though single readings can be large or run the other way; reference of the percent scale not stated here;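 note: the control signal comes from parental cells without the receptor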
#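 HEK 293 cells stably expressing TSHR and a modified CNG channel, with CNG-only parental cells as counterscreen, were preloaded 60 min at room temperature with membrane potential dye containing 100 uM RO 20-1724. Compound exposure was 30 min, and depolarization was read as fluorescence at 590 nm.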
# HEK293 cAMP cs: parental HEK293 cAMP activation (counter-screen); parental HEK293 CNG cAMP sensor, membrane potential fluorescence; 73,000 compounds, 2.5% hits; Potency, µM (highest dose often 57.1 µM), usual class: activators; AID 938; note: nearly all actives have a fitted effect of over 55% in size
#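 Counterscreen for endogenous-receptor signalling: CNG-channel HEK 293 cells report cAMP rise by membrane depolarization. After 60 min dye equilibration with 100 uM RO 20-1724, compounds incubated 30 min before bottom-read fluorescence at 590 nm.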
# Casp7 inh: allosteric or competitive inhibitors of human caspase-7 | AID 889 | P55210 | recombinant caspase-7, Ac-DEVD-AFC fluorescence rate | 75,000 compounds, 0.02% hits | Potency, µM (doses to about 57.5 µM), usual class: inhibitors; active = well fitted inhibition curve with a large enough effect in the main read-out, with a control signal flat, not every such curve was filed as active; inconclusive = small, poorly fitted or top-dose-only effect, or a change in a side signal
# Hits are given with their value; 0 = inactive; ? = inconclusive; - = no result given; [ ] = another dose, or the depositor's remark. Unless noted, calls come from the whole dose curve; as a rule, active = well fitted curve in the direction sought with a large enough effect; inconclusive = small, poorly fitted or top-dose-only effect, or another doubt; inactive = no such curve, though single readings can be large; an effect the other way counts as inactive or inconclusive.
SMILES,CRE-bla Fsk,USP2a inh,Casp1 inh,TSHR agonist,HEK293 cAMP cs,Casp7 inh
CC(=O)OC[C@@H]1O[C@H](C/C=N\OC[C@@H](O)[C@H]2O[C@H]3OC(C)(C)O[C@H]3[C@@H]2O)C=C[C@@H]1OC(C)=O,-,-,0[11.5 µM],0[11.4 µM],0[11.4 µM],0[11.5 µM]
CCCCC/C=C\C[C@H](O)/C=C\c1cccc(C[C@H](O)CCCCO)n1,?,0,0,0,0,0
N[C@@H](CNO)C(=O)O,0[7.6 µM],-,0[11.5 µM],0[11.4 µM],0[11.4 µM],0[11.5 µM]
COc1ccc(N2CCN(C(=O)COc3ccccc3)CC2)cc1,?,0[7.66 µM],0,0[11.4 µM],0[11.4 µM],0
COc1cccc(NC(=O)CCSc2nnc3scc(-c4ccccc4)n23)c1,0.4µM,0,0,0,0,0
COc1ccc(CNC(=O)c2cc3c(=O)n4ccccc4nc3n(Cc3cccnc3)c2=N)cc1,?,0,-,0,0,?
COc1ccccc1-c1noc(-c2ccco2)n1,0,0,0,0,0,0
CCCn1c(SCc2nc(-c3cccs3)no2)nnc1-c1ccncc1,0,0,0,0,0,0
CCc1ccc2c(-c3cccc(Cl)c3)nc(=O)n(CC)c2n1,0.794µM,-,0,?,?,0
COC(=O)c1ccc(Oc2cc(C)nc(-n3nc(C)cc3C)n2)cc1,?,0,0,?,15.8µM,0
CSc1nc(C)c(C(=O)Nc2ccccc2)c(C)c1C#N,0,0,0,?,25µM,0
CCn1nc(C(=O)OCc2c(C)noc2C)c2ccccc2c1=O,10µM,0,0,0[11.4 µM],0,0
Cc1cc(NCCOCCO)n2ncc(-c3ccc(Cl)cc3)c2n1,7.9µM,0,0,?,0,0
CC(C)c1nc(SCc2ccccn2)c2c(=O)n(C)c(=O)n(C)c2n1,5µM,-,0,0,0,0
CC(=O)N1CCN(c2ccc(Oc3nc(-c4ccccc4)nc4ccccc34)cc2)CC1,0,?,0,25.1µM,0,0
Nc1nc(N)nc(CCCCc2nc(N)nc(N)n2)n1,0[7.6 µM],-,-,0[11.4 µM],0[11.4 µM],-
Cc1noc(C)c1COC(=O)c1cc(=O)[nH]c2ccccc12,?,0,0,0,0,0
COc1ccc(-c2cnnn2-c2ccc(NC(=O)c3ccco3)cc2)cc1OC,3.2µM,0,0,?,?,0
O[C@H]([C@H](O)[C@@H](O)c1nc2ccccc2[nH]1)[C@@H](O)c1nc2ccccc2[nH]1,0[7.6 µM],-,0[11.5 µM],0[11.4 µM],0[11.4 µM],0[11.5 µM]
CCCn1c(-c2ccc(F)cc2)nc2c(NCC(C)(C)CN(C)C)nc(C)nc21,0,-,0,?,25µM,0
COC(=O)c1ccc(C(NC(=O)OCc2ccccc2)/C(C)=C/[C@@H](C)C(=O)NC2CCCCC2)cc1 (stereo partly specified),0,-,0,?,15.8µM,0
CCCCn1nnnc1NCc1cccnc1,0,0,0,0,0,0
CCOC(=O)c1cc(C#N)c(N)nc1C,10µM,0,0,0,0,0
COCCn1c(SCC(=O)Nc2cccc(C(=O)OC)c2)nc2ccccc2c1=O,0,0,0,?,?,0
COc1nc(NCC(C)C)nc(Oc2ccc(=O)n(-c3ccccc3)n2)n1,13µM,-,0,0,0,0
SMILES,CRE-bla Fsk,USP2a inh,Casp1 inh,TSHR agonist,HEK293 cAMP cs,Casp7 inh
COc1ccc(-c2nnc3sc(-c4ccco4)nn23)cc1OC,?,0,0,-,0,0
COc1ccccc1-c1cc(C2CC2)nc(N)c1C#N,10µM,0,0,?,?,0
Cc1cccc(CNc2ccnc(-c3ccccc3CN(C)C)n2)c1,0,0,0,?,5µM,0
COc1ccc(OCc2cccc(C(=O)O)c2)cc1,0,0,0,0,0,0
CCn1nnnc1NCc1cccn1C,?,0,0,?,25µM,0
Cc1nnc(C)n1/N=C/c1cccc(Oc2ccccc2)c1,0,0,0,0,0,0
CCN1C(C)=C(C(=O)OC)C(c2ccccc2)N2C(=O)[C@@]3(C(=O)OC)O[C@@]12C1C(=O)CCCC13 (stereo partly specified),-,-,0[11.5 µM],0[11.4 µM],0[11.4 µM],0[11.5 µM]
COc1ccc(C)cc1Nc1cc(C)nc2nc(C)nn12,10µM,-,0,0,0,0
N#Cc1c(NC(=O)C(F)(F)F)sc2c3c(=O)c4ccccc4c(=O)c=3oc3ccccc3c12,?,-,0[11.5 µM],0[11.4 µM],0[11.4 µM],0[11.5 µM]
Clc1ccc2c(c1)N(CCCN1CCCC13CCCCC3)c1ccccc1S2,0[7.6 µM],-,0[11.5 µM],0[11.4 µM],0[11.4 µM],0[11.5 µM]
